Results: the supplement of paper PMC8728848
The entries come from a sample that favours the strongest signals as a whole.

B1: Surfactant Protein D (Human); Neck + Carbohydrate Recognition Domain (NCRD) (Homo sapiens) (protein)
chain: MLLFLLSALVLLTQPLGYLEAEMKTYSHRTMPSACTLVMCSSVESGLPGRDRDGREGPRGEKGDPGLPGAAGQAGMPGQAGPVGPKGDNGSVGEPGPKGDTGPSGPPGPPGVPGPAGREGALGKQGNIGPQGKPGPKGEAGPKGEVGAPGMQGSAGARGLAGPKGERGVPGERGVPGNTGAAGSAGAMGPQGSPGARGPPGLKGDKGIPGDKGAKGESGLPDVASLRQQVEALQGQVQHLQAAFSQYKKVELFPNGQSVGEKIFKTAQFVKPFTEAQLLCTQAGGQLASPRSAAENAALQQLVVAKNEAAFLSMTDSKTEGKFTYPTGESLVYSNWAPGEPNDDGGSEDCVEIYTNGKWNDRACGEKRLVVCEF
B2: UDA (Urtica dioica), P11218 (protein)
chain: MMMRFLSAVVIMSSAMAVGLVSAQRCGSQGGGGTCPALWCCSIWGWCGDSEPYCGRTCENKCWSGERSDHRCGAAVGNPPCGQDRCCSVHGWCGGGNDYCSGSKCQYRCSSSVRGPRVALSGNSTANSIGNVVVTEPLFDQMFSHRKDCPSQGFYSYHSFLVAAESFPAFGTIGDVATRKREVAAFLAHISQATSGERSDVENPHAWGLCHINTTTVTENDFCTSSDWPCAAGKKYSPRGPIQLTHNFNYGLAGQAIGEDLIQNPDLVEKDPIISFKTALWFWMSQHDNKPSCHDIVLNANSAANRIPNKGVIGNIISRAFGHDDFAVRSSSIGFYKRYCDMLGVSYGHDLKYWFDNTPSSEFQRIQMRVAA

Legend:
Assay in all cases: glycan array binding signal (z-score within array); higher = stronger binding
[1] = target: Fuc(a1-2)Gal(b1-3)GalNAc(b1-3)Gal; conditions: glycan notation: IUPAC condensed, linker removed; mutation: F335Y
Summary of the method: (§1)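 The binding signal is a Z-score computed within each array. Data were drawn from 3228 arrays in the Consortium for Functional Glycomics database, restricted to those with a known protein sequence. Scores were averaged over arrays of the same protein sequence at different concentrations or buffers, and over linkers, and negative values can be taken as non-binding.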

[2] = target: Fuc(a1-2)Gal(b1-3)GalNAc(b1-4)[Neu5Ac(a2-3)]Gal(b1-4)Glc; conditions: glycan notation: IUPAC condensed, linker removed; mutation: F335Y
Summary of the method: as §1

[3] = target: Fuc(a1-3)[Gal(b1-4)]GlcNAc(b1-4)Gal(b1-4)[Fuc(a1-3)]GlcNAc; conditions: glycan notation: IUPAC condensed, linker removed; mutation: F335Y
Summary of the method: as §1

[4] = target: Gal(a1-6)Glc; conditions: glycan notation: IUPAC condensed, linker removed; mutation: F335Y
Summary of the method: as §1

[5] = target: Gal(b1-3)[GlcNAc(b1-6)]GalNAc; conditions: glycan notation: IUPAC condensed, linker removed; mutation: F335Y
Summary of the method: as §1

[6] = target: Gal(b1-4)GlcNAc(b1-3)GalNAc; conditions: glycan notation: IUPAC condensed, linker removed; mutation: F335Y
Summary of the method: as §1

[7] = target: Gal6S(b1-4)Glc6S; conditions: glycan notation: IUPAC condensed, linker removed; mutation: F335Y
Summary of the method: as §1

[8] = target: GlcNAc(b1-2)Gal(b1-3)GalNAc; conditions: glycan notation: IUPAC condensed, linker removed; mutation: F335Y
Summary of the method: as §1

[9] = target: GlcNAc(b1-3)Gal; conditions: glycan notation: IUPAC condensed, linker removed; mutation: F335Y
Summary of the method: as §1

[10] = target: GlcNAc(b1-3)GalNAc; conditions: glycan notation: IUPAC condensed, linker removed; mutation: F335Y
Summary of the method: as §1

[11] = target: GlcNAc(b1-3)Man; conditions: glycan notation: IUPAC condensed, linker removed; mutation: F335Y
Summary of the method: as §1

[12] = target: Man(a1-2)Man(a1-2)Man(a1-6)[Man(a1-3)]Man; conditions: glycan notation: IUPAC condensed, linker removed; mutation: F335Y
Summary of the method: as §1

[13] = target: Man(a1-2)Man(a1-3)[Man(a1-2)Man(a1-6)]Man; conditions: glycan notation: IUPAC condensed, linker removed; mutation: F335Y
Summary of the method: as §1

[14] = target: Man(a1-2)Man(a1-3)[Man(a1-2)Man(a1-6)]Man(a1-6)[Man(a1-2)Man(a1-2)Man(a1-3)]Man; conditions: glycan notation: IUPAC condensed, linker removed; mutation: F335Y
Summary of the method: as §1

[15] = target: Man(a1-2)Man(a1-6)[Man(a1-3)]Man(a1-6)[Man(a1-2)Man(a1-2)Man(a1-3)]Man(b1-4)GlcNAc(b1-4)GlcNAc; conditions: glycan notation: IUPAC condensed, linker removed; mutation: F335Y
Summary of the method: as §1

[16] = target: Man(a1-3)[Man(a1-6)]Man(a1-6)[Man(a1-2)Man(a1-3)]Man(b1-4)GlcNAc(b1-4)GlcNAc; conditions: glycan notation: IUPAC condensed, linker removed; mutation: F335Y
Summary of the method: as §1

[17] = target: Man(a1-3)[Man(a1-6)]Man(a1-6)[Man(a1-3)]Man; conditions: glycan notation: IUPAC condensed, linker removed; mutation: F335Y
Summary of the method: as §1

[18] = target: Neu5Ac(a2-3)Gal(b1-3)GalNAc; conditions: glycan notation: IUPAC condensed, linker removed; mutation: F335Y
Summary of the method: as §1

[19] = target: Neu5Ac(a2-3)Gal(b1-4)GlcNAc(b1-6)[Neu5Ac(a2-3)Gal(b1-3)]GalNAc; conditions: glycan notation: IUPAC condensed, linker removed; mutation: F335Y
Summary of the method: as §1

[20] = target: Neu5Ac(a2-6)Gal(b1-4)GlcNAc(b1-3)Gal(b1-4)[Fuc(a1-3)]GlcNAc(b1-3)Gal(b1-4)[Fuc(a1-3)]GlcNAc; conditions: glycan notation: IUPAC condensed, linker removed; mutation: F335Y
Summary of the method: as §1

[21] = target: Neu5Ac(a2-6)Gal(b1-4)GlcNAc(b1-2)Man(a1-3)Man(b1-4)GlcNAc(b1-4)GlcNAc; conditions: glycan notation: IUPAC condensed, linker removed
Summary of the method: as §1

[22] = target: Neu5Ac(a2-6)Gal(b1-4)GlcNAc(b1-2)Man(a1-3)[GlcNAc(b1-4)][Neu5Ac(a2-6)Gal(b1-4)GlcNAc(b1-2)Man(a1-6)]Man(b1-4)GlcNAc(b1-4)GlcNAc; conditions: glycan notation: IUPAC condensed, linker removed
Summary of the method: as §1

[23] = target: Neu5Ac(a2-6)Gal(b1-4)GlcNAc(b1-2)Man(a1-3)[Man(a1-6)]Man(b1-4)GlcNAc(b1-4)GlcNAc; conditions: glycan notation: IUPAC condensed, linker removed
Summary of the method: as §1

[24] = target: Neu5Gc(a2-8)Neu5Gc(a2-3)Gal(b1-4)GlcNAc; conditions: glycan notation: IUPAC condensed, linker removed
Summary of the method: as §1

Row | Binder | glycan array binding signal (z-score) [1] | glycan array binding signal (z-score) [2] | glycan array binding signal (z-score) [3] | glycan array binding signal (z-score) [4] | glycan array binding signal (z-score) [5] | glycan array binding signal (z-score) [6] | glycan array binding signal (z-score) [7] | glycan array binding signal (z-score) [8] | glycan array binding signal (z-score) [9] | glycan array binding signal (z-score) [10] | glycan array binding signal (z-score) [11] | glycan array binding signal (z-score) [12] | glycan array binding signal (z-score) [13] | glycan array binding signal (z-score) [14] | glycan array binding signal (z-score) [15] | glycan array binding signal (z-score) [16] | glycan array binding signal (z-score) [17] | glycan array binding signal (z-score) [18] | glycan array binding signal (z-score) [19] | glycan array binding signal (z-score) [20] | glycan array binding signal (z-score) [21] | glycan array binding signal (z-score) [22] | glycan array binding signal (z-score) [23] | glycan array binding signal (z-score) [24]
1 | B1 | -0.184 | -0.189 | -0.183 | -0.189 | -0.185 | -0.191 | -0.187 | -0.189 | -0.18 | -0.193 | -0.187 | 5.87 | 7.66 | 7.37 | 5.84 | 7.18 | 3.93 | -0.19 | -0.178 | -0.122 | – | – | – | –
2 | B2 | – | – | – | – | – | – | – | – | – | – | – | – | – | – | – | – | – | – | – | – | 1.69 | -0.179 | 4.09 | -0.107
